This is part of a sample that, as a whole, favours compounds with a hit. Of some 79,000 tested, about 15% had one in any assay. A number with no mark means an inactive call. The source made the active and inactive calls. Rule as the data show it: active = growth inhibition above about 70%; inactive = the rest.
Assay: NCI Yeast Anticancer Drug Screen. Data for the rad18 strain (AID 177)
Conditions: S. cerevisiae rad18 mutant growth inhibition, stronger effect = higher value
Method: Growth inhibition of yeast strains with defined genetic alterations is measured as a screen for potential anti-cancer activity. Selected strains with alterations in DNA damage repair or cell cycle control were exposed to compounds and growth inhibition was measured relative to vehicle treated controls. The strain used in this assay is rad18

Structure (SMILES) | growth inhibition (at 1.2 µM) | growth inhibition (at 3.7 µM) | growth inhibition (at 11.0 µM) | growth inhibition (at 33.0 µM) | growth inhibition (at 100.0 µM)
O=C(N/N=C\c1c(Cl)cccc1Cl)N/N=C/c1c(Cl)cccc1Cl | -10% | 1% | -11% | -10% | -13%
CCCCOC(=O)CSSCC(=O)OCCCC | -2% | 15% | 40% | 84% (active) | 98% (active)
COc1cc2c(cc1C[N+](C)(C)CSc1ccccc1)-c1ccccc1CC2 | 9% | 12% | 77% (active) | 99% (active) | 99% (active)
Cc1ccc(Nc2n[nH]c(=S)s2)cc1 | -17% | -10% | 0% | 80% (active) | 94% (active)
O=C1c2ccccc2CCC1(Br)Br | 13% | 23% | 75% (active) | 99% (active) | 99% (active)
COc1cc(NCc2ccc3nc(N)nc(N)c3c2C)cc(OC)c1OC | -6% | -2% | 1% | 20% | 77% (active)
CN(N=O)C(=O)N[C@@H](C=O)[C@@H](O)[C@H](O)[C@H](O)CO | 0% | 0% | 0% | 2% | 19%
Oc1ccc(Br)cc1C=NC1CCCCC1 | 5% | 11% | 29% | 92% (active) | 97% (active)

— PubChem BioAssay (NCI)
